In ChEMBL document CHEMBL1961873, “Compounds: GSK PKIS; Assays: Nanosyn kinase panel” (2012):

Tests used:
[1] = biological target: PAS domain-containing serine/threonine-protein kinase (Homo sapiens) (UniProt Q96RG2); conditions: at 0.1 µM
[2] = biological target: PAS domain-containing serine/threonine-protein kinase (Homo sapiens) (UniProt Q96RG2); conditions: at 1 µM
[3] = biological target: Phosphorylase b kinase gamma catalytic chain, skeletal muscle/heart isoform (Homo sapiens) (UniProt Q16816); conditions: at 0.1 µM
[4] = biological target: Phosphorylase b kinase gamma catalytic chain, skeletal muscle/heart isoform (Homo sapiens) (UniProt Q16816); conditions: at 1 µM
[5] = biological target: Phosphorylase b kinase gamma catalytic chain, liver/testis isoform (Homo sapiens) (UniProt P15735); conditions: at 0.1 µM
[6] = biological target: Phosphorylase b kinase gamma catalytic chain, liver/testis isoform (Homo sapiens) (UniProt P15735); conditions: at 1 µM
[7] = biological target: Serine/threonine-protein kinase pim-1 (Homo sapiens) (UniProt P11309); conditions: at 0.1 µM
[8] = biological target: Serine/threonine-protein kinase pim-1 (Homo sapiens) (UniProt P11309); conditions: at 1 µM
[9] = biological target: Serine/threonine-protein kinase pim-2 (Homo sapiens) (UniProt Q9P1W9); conditions: at 0.1 µM
[10] = biological target: Serine/threonine-protein kinase pim-2 (Homo sapiens) (UniProt Q9P1W9); conditions: at 1 µM
[11] = biological target: Serine/threonine-protein kinase pim-3 (Homo sapiens) (UniProt Q86V86); conditions: at 0.1 µM
[12] = biological target: Serine/threonine-protein kinase pim-3 (Homo sapiens) (UniProt Q86V86); conditions: at 1 µM
[13] = biological target: MAP kinase-activated protein kinase 5 (Homo sapiens) (UniProt Q8IW41); conditions: at 0.1 µM
[14] = biological target: MAP kinase-activated protein kinase 5 (Homo sapiens) (UniProt Q8IW41); conditions: at 1 µM
[15] = biological target: Serine/threonine-protein kinase SIK1 (Homo sapiens) (UniProt P57059); conditions: at 0.1 µM
[16] = biological target: Serine/threonine-protein kinase SIK1 (Homo sapiens) (UniProt P57059); conditions: at 1 µM
[17] = biological target: Serine/threonine-protein kinase SIK2 (Homo sapiens) (UniProt Q9H0K1); conditions: at 0.1 µM
[18] = biological target: Serine/threonine-protein kinase SIK2 (Homo sapiens) (UniProt Q9H0K1); conditions: at 1 µM
[19] = biological target: Serine/threonine-protein kinase TBK1 (Homo sapiens) (UniProt Q9UHD2); conditions: at 0.1 µM
[20] = biological target: Serine/threonine-protein kinase TBK1 (Homo sapiens) (UniProt Q9UHD2); conditions: at 1 µM
[21] = biological target: Testis-specific serine/threonine-protein kinase 1 (Homo sapiens) (UniProt Q9BXA7); conditions: at 0.1 µM
[22] = biological target: Testis-specific serine/threonine-protein kinase 1 (Homo sapiens) (UniProt Q9BXA7); conditions: at 1 µM
[23] = biological target: Testis-specific serine/threonine-protein kinase 2 (Homo sapiens) (UniProt Q96PF2); conditions: at 0.1 µM
[24] = biological target: Testis-specific serine/threonine-protein kinase 2 (Homo sapiens) (UniProt Q96PF2); conditions: at 1 µM
[25] = biological target: Casein kinase I isoform alpha (Homo sapiens) (UniProt P48729); conditions: at 0.1 µM
[26] = biological target: Casein kinase I isoform alpha (Homo sapiens) (UniProt P48729); conditions: at 1 µM
[27] = biological target: Casein kinase I isoform gamma-1 (Homo sapiens) (UniProt Q9HCP0); conditions: at 0.1 µM
[28] = biological target: Casein kinase I isoform gamma-1 (Homo sapiens) (UniProt Q9HCP0); conditions: at 1 µM
[29] = biological target: Casein kinase I isoform gamma-2 (Homo sapiens) (UniProt P78368); conditions: at 0.1 µM
[30] = biological target: Casein kinase I isoform gamma-2 (Homo sapiens) (UniProt P78368); conditions: at 1 µM
[31] = biological target: Casein kinase I isoform gamma-3 (Homo sapiens) (UniProt Q9Y6M4); conditions: at 0.1 µM
[32] = biological target: Casein kinase I isoform gamma-3 (Homo sapiens) (UniProt Q9Y6M4); conditions: at 1 µM
[33] = biological target: Cyclin-dependent kinase 1 (Homo sapiens) (UniProt P06493); conditions: at 0.1 µM
[34] = biological target: Cyclin-dependent kinase 1 (Homo sapiens) (UniProt P06493); conditions: at 1 µM
[35] = biological target: Cyclin-dependent kinase 2 (Homo sapiens) (UniProt P24941); conditions: at 0.1 µM
[36] = biological target: Cyclin-dependent kinase 2 (Homo sapiens) (UniProt P24941); conditions: at 1 µM
[37] = biological target: Cyclin-dependent kinase 2 (Homo sapiens) (UniProt P24941); conditions: at 0.1 µM; remark: listed apart in the source
[38] = biological target: Cyclin-dependent kinase 2 (Homo sapiens) (UniProt P24941); conditions: at 1 µM; remark: listed apart in the source
[39] = biological target: T1, CDK3/Cyclin E (Homo sapiens) (UniProt P24864+Q00526); conditions: at 0.1 µM
[40] = biological target: T1, CDK3/Cyclin E (Homo sapiens); conditions: at 1 µM
[41] = biological target: Cyclin-dependent kinase 4 (Homo sapiens) (UniProt P11802); conditions: at 0.1 µM
[42] = biological target: Cyclin-dependent kinase 4 (Homo sapiens) (UniProt P11802); conditions: at 1 µM
[43] = biological target: Cyclin-dependent kinase 5 (Homo sapiens) (UniProt Q00535); conditions: at 0.1 µM
[44] = biological target: Cyclin-dependent kinase 5 (Homo sapiens) (UniProt Q00535); conditions: at 1 µM
[45] = biological target: Cyclin-dependent kinase 6 (Homo sapiens) (UniProt Q00534); conditions: at 0.1 µM
[46] = biological target: Cyclin-dependent kinase 6 (Homo sapiens) (UniProt Q00534); conditions: at 1 µM
[47] = biological target: Dual specificity protein kinase CLK2 (Homo sapiens) (UniProt P49760); conditions: at 0.1 µM
[48] = biological target: Dual specificity protein kinase CLK2 (Homo sapiens) (UniProt P49760); conditions: at 1 µM
[49] = biological target: Dual specificity protein kinase CLK3 (Homo sapiens) (UniProt P49761); conditions: at 0.1 µM
[50] = biological target: Dual specificity protein kinase CLK3 (Homo sapiens) (UniProt P49761); conditions: at 1 µM
[51] = biological target: Dual specificity tyrosine-phosphorylation-regulated kinase 1A (Homo sapiens) (UniProt Q13627); conditions: at 0.1 µM
[52] = biological target: Dual specificity tyrosine-phosphorylation-regulated kinase 1A (Homo sapiens) (UniProt Q13627); conditions: at 1 µM
[53] = biological target: Dual specificity tyrosine-phosphorylation-regulated kinase 1B (Homo sapiens) (UniProt Q9Y463); conditions: at 0.1 µM
[54] = biological target: Dual specificity tyrosine-phosphorylation-regulated kinase 1B (Homo sapiens) (UniProt Q9Y463); conditions: at 1 µM
[55] = biological target: Dual specificity tyrosine-phosphorylation-regulated kinase 2 (Homo sapiens) (UniProt Q92630); conditions: at 0.1 µM
[56] = biological target: Dual specificity tyrosine-phosphorylation-regulated kinase 2 (Homo sapiens) (UniProt Q92630); conditions: at 1 µM

Sequence of Testis-specific serine/threonine-protein kinase 2 (Homo sapiens) (Q96PF2 whole entry, canonical isoform): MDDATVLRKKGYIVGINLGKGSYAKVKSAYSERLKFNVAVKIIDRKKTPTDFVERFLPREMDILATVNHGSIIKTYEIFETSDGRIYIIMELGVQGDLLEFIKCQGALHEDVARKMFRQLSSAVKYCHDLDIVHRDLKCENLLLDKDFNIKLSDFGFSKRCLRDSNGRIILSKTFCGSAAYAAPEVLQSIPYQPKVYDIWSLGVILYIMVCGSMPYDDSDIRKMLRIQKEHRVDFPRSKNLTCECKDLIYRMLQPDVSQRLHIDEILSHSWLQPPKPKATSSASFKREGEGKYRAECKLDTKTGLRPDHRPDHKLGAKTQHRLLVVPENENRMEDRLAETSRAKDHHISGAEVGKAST
Sequence of Serine/threonine-protein kinase TBK1 (Homo sapiens) (Q9UHD2 whole entry): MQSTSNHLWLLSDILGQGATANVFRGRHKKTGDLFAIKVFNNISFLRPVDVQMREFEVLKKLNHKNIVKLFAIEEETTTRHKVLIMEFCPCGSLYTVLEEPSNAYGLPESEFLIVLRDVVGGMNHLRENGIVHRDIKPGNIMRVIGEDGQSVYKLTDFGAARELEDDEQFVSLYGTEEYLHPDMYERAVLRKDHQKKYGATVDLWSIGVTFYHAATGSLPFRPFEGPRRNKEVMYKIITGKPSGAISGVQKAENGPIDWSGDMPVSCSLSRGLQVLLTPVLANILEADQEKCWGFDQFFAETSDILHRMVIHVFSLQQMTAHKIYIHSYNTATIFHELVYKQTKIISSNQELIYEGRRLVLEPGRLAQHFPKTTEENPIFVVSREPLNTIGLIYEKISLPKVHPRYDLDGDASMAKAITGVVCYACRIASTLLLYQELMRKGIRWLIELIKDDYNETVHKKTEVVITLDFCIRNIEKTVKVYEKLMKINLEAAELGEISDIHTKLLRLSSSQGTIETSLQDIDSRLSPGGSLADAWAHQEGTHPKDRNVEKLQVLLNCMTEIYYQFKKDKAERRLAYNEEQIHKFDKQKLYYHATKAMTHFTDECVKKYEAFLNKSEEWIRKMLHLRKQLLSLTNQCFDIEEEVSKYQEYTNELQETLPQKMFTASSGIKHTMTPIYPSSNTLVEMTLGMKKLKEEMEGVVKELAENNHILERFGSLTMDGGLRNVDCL
Sequence of Casein kinase I isoform gamma-3 (Homo sapiens) (Q9Y6M4 whole entry, looked up, canonical isoform): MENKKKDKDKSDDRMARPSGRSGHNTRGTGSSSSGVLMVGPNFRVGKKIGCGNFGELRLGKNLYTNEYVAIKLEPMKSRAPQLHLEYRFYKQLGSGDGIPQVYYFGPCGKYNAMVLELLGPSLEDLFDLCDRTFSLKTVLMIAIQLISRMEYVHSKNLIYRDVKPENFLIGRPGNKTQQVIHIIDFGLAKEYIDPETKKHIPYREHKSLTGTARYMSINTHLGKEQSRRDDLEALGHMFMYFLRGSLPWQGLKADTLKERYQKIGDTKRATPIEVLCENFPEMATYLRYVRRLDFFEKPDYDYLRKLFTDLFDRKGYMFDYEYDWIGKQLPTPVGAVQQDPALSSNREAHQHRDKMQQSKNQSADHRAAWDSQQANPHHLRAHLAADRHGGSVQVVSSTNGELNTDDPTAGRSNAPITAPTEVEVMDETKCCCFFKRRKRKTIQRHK
Sequence of Phosphorylase b kinase gamma catalytic chain, skeletal muscle/heart isoform (Homo sapiens) (Q16816 whole entry, looked up, canonical isoform): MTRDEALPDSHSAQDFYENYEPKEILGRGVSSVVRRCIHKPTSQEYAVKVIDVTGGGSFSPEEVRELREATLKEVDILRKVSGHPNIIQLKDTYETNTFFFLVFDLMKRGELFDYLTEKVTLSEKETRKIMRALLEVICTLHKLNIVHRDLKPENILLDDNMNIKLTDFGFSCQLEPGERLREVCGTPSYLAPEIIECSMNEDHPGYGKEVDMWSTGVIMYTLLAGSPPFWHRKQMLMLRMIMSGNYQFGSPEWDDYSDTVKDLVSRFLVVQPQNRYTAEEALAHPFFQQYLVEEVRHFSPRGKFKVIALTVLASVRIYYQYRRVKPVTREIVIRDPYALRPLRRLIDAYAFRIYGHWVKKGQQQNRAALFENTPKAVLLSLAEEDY
Sequence of Dual specificity tyrosine-phosphorylation-regulated kinase 1B (Homo sapiens) (Q9Y463 whole entry, looked up): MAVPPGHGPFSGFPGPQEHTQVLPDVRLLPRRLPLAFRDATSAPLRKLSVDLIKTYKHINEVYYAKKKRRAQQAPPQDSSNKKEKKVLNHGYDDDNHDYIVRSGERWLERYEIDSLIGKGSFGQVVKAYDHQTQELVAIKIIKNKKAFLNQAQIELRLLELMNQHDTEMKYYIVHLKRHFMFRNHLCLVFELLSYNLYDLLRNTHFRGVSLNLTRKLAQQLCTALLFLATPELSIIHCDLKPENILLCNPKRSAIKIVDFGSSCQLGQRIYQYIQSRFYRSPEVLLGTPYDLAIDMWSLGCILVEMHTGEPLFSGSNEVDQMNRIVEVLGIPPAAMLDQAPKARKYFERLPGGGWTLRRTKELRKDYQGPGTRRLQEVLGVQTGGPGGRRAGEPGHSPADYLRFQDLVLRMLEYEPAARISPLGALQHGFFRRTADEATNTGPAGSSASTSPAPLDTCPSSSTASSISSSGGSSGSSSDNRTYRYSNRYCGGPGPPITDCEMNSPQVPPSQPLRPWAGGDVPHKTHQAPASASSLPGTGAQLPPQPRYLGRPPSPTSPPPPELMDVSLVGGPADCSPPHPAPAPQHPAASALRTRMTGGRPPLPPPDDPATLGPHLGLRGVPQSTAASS
Sequence of Casein kinase I isoform gamma-1 (Homo sapiens) (Q9HCP0 whole entry, looked up, canonical isoform): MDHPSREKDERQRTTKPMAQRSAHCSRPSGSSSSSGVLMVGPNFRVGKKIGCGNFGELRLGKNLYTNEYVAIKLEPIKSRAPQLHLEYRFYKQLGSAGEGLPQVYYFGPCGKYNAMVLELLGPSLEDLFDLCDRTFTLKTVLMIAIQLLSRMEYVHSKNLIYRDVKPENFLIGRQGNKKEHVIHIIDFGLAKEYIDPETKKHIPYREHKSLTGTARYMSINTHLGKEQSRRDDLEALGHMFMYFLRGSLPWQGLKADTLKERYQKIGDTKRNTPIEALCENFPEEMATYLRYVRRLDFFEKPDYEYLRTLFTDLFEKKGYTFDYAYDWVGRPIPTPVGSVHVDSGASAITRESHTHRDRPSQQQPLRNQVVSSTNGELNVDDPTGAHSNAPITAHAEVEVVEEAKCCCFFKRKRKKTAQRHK
Sequence of Serine/threonine-protein kinase SIK2 (Homo sapiens) (Q9H0K1 whole entry, looked up): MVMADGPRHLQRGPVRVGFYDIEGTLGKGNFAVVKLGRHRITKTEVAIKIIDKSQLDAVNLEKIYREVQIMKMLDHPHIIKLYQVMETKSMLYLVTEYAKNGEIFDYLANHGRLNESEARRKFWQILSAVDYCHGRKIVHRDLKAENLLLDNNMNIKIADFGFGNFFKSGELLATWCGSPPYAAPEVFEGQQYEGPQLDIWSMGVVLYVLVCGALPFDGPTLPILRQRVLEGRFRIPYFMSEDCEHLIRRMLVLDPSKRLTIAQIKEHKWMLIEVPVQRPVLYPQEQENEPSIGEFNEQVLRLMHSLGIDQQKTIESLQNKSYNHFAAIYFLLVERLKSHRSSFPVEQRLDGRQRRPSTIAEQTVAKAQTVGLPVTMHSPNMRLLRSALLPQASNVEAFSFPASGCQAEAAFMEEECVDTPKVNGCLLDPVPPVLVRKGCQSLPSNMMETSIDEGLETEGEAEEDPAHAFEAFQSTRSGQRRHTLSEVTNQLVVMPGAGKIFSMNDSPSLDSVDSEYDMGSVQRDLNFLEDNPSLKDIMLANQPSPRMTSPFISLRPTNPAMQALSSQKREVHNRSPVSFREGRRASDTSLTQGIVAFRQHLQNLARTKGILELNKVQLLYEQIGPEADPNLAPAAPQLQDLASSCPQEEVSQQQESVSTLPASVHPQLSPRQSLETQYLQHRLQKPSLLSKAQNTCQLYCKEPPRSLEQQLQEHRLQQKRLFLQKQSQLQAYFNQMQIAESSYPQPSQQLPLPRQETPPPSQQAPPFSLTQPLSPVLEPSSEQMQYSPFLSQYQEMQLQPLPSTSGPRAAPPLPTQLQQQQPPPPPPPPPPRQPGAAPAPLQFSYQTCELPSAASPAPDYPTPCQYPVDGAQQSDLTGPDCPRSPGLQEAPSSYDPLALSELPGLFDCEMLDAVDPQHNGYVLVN
Sequence of Cyclin-dependent kinase 6 (Homo sapiens) (Q00534 whole entry): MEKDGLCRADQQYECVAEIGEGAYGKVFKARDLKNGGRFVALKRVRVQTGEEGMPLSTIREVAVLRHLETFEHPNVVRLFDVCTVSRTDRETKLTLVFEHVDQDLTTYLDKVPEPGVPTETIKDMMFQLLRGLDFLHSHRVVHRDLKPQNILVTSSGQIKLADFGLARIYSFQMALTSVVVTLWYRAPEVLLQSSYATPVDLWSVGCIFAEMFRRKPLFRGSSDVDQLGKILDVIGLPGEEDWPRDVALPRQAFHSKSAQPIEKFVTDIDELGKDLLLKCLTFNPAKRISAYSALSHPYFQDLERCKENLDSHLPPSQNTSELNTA
Sequence of Casein kinase I isoform gamma-2 (Homo sapiens) (P78368 whole entry, looked up, canonical isoform): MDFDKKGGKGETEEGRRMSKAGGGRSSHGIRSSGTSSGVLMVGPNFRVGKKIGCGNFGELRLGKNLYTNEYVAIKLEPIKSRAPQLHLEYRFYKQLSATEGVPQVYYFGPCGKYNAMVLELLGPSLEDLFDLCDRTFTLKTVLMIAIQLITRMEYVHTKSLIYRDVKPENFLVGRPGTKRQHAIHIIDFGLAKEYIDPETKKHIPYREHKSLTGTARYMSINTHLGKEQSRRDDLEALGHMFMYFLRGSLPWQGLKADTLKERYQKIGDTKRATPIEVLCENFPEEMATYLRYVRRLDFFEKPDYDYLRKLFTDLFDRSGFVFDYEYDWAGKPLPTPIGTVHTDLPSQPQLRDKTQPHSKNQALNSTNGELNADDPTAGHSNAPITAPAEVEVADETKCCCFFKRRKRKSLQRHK

CNC(=O)Oc1cc(C)c(/C=C/c2cncc(C(=O)NC)c2)c(C)c1 gave an inhibition [1] of 0.86%, an inhibition [2] of -0.55% and an inhibition [3] of 0.19%. It also gave an inhibition [4] of 3.49%, an inhibition [5] of 4.46% and an inhibition [6] of 1.16%. It also gave an inhibition [7] of 0.83%, an inhibition [8] of 1.46% and an inhibition [9] of -0.21%. The inhibition [10] was 0.61%, the inhibition [11] was -0.49% and the inhibition [12] was 0.47%. For the same compound, the inhibition [13] was 0.29%, the inhibition [14] was -1.1% and the inhibition [15] was 46.9%. The inhibition [16] was 88.6%, the inhibition [17] was 7.72% and the inhibition [18] was 30.4%. It also gave an inhibition [19] of 2.75%, an inhibition [20] of 3.73% and an inhibition [21] of 1.39%. The inhibition [22] was 0.21%, the inhibition [23] was 1.46% and the inhibition [24] was -0.8%. The inhibition [25] was 1.61%, the inhibition [26] was 3.51% and the inhibition [27] was 1.33%. The inhibition [28] was 2.91%, the inhibition [29] was 0.3% and the inhibition [30] was 2.73%. The inhibition [31] was 1.68%, the inhibition [32] was 4.49% and the inhibition [33] was -0.06%. The inhibition [34] was -0.3%, the inhibition [35] was 0.63% and the inhibition [36] was -1.72%. It also gave an inhibition [37] of 1.5%, an inhibition [38] of 0.5% and an inhibition [39] of 0.33%. It also gave an inhibition [40] of 1.01%, an inhibition [41] of 0.95% and an inhibition [42] of 2.18%. For the same compound, the inhibition [43] was 0.2%, the inhibition [44] was -0.43% and the inhibition [45] was -2.38%. For the same compound, the inhibition [46] was 0.77%, the inhibition [47] was 1.89% and the inhibition [48] was 4.38%. For the same compound, the inhibition [49] was 0.33%, the inhibition [50] was 1.86% and the inhibition [51] was -0.43%. For the same compound, the inhibition [52] was 6.77%, the inhibition [53] was -0.07% and the inhibition [54] was 0.76%. It also gave an inhibition [55] of 2.64% and an inhibition [56] of 2.73%.
